For six compounds, composite z-score and z-score results are on record in PubChem BioAssay.

Activity calls are given as the source filed them.

Experiment [1] relates to Plasmodium falciparum Sir2 (PF13_0152, Sir2A). In words: Plasmodium falciparum Sir2A binding compounds – biochemical, small-molecule microarray, 635 nm fluorescence, primary screen (AID 1098).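 Also: score merges spot fluorescence intensity with its signal-to-noise ratio.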 To be noted: fluorescence 635 nm, higher = more signal.
The nature of experiment [2]: probe aDKK1 binding to arrayed compounds – biochemical, biotinylated probe, 635/667 nm fluorescence, primary screen (AID 1099).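 Also: score merges 667nm spot fluorescence with signal to noise across triplicate slides.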 To be noted: small-molecule microarray, higher = more signal.
Experiment [3] in a line: probe aCHRDL2 binding to arrayed compounds – biochemical, biotinylated probe, 635/667 nm fluorescence, primary screen (AID 1100). To be noted: small-molecule microarray, higher = more signal.
A short description of experiment [4]: change in splice reporter luminescence, either direction, cell-based, HEK293, spliceosome inhibition project, primary screen (AID 1101).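 Also: HEK293 cells carrying a splicing-competent luciferase reporter gene; test concentration not given here.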 To be noted: HEK293 splicing luciferase reporter, 24 h, higher = more signal, called active from +8 up or from −8 down. In general terms: Reporter assays use an easily measured gene product as a stand-in for the process of interest.

The target of experiment [5] is Fibroblast growth factor 10 (Homo sapiens) (UniProt O15520). In words: compounds binding fibroblast growth factor 10 – biochemical, small-molecule microarray, 635 nm fluorescence, primary screen (AID 1102). To be noted: FGF10 binding, fluorescence 635 nm, higher = more signal.
Sequence of Fibroblast growth factor 10 (Homo sapiens) (O15520 whole entry, looked up): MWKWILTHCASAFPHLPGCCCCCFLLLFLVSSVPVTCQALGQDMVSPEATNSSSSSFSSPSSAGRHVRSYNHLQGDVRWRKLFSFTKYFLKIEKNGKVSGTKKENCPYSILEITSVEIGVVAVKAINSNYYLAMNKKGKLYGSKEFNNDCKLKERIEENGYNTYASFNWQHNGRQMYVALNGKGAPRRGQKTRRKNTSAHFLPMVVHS
The subject of experiment [6] is glycogen synthase kinase-3 (GSK3A per assay name; protocol says GSK3B). Briefly: compounds binding glycogen synthase kinase-3 – biochemical, small-molecule microarray, 635 nm fluorescence, GSK3A, primary screen (AID 1103). Also: the record names both GSK3A and GSK3B. The conditions noted are these: fluorescence 635 nm, higher = more signal.
The target in experiment [7] is Epidermal growth factor receptor (Homo sapiens) (UniProt P00533). In words: compounds binding epidermal growth factor receptor – biochemical, small-molecule microarray, 635 nm fluorescence, primary screen (AID 1104).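 Also: score merges 667 nm emission intensity with spot signal to noise over triplicate slides.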 To be noted: EGFR binding, higher = more signal.
Sequence of Epidermal growth factor receptor (Homo sapiens) (P00533 whole entry, looked up): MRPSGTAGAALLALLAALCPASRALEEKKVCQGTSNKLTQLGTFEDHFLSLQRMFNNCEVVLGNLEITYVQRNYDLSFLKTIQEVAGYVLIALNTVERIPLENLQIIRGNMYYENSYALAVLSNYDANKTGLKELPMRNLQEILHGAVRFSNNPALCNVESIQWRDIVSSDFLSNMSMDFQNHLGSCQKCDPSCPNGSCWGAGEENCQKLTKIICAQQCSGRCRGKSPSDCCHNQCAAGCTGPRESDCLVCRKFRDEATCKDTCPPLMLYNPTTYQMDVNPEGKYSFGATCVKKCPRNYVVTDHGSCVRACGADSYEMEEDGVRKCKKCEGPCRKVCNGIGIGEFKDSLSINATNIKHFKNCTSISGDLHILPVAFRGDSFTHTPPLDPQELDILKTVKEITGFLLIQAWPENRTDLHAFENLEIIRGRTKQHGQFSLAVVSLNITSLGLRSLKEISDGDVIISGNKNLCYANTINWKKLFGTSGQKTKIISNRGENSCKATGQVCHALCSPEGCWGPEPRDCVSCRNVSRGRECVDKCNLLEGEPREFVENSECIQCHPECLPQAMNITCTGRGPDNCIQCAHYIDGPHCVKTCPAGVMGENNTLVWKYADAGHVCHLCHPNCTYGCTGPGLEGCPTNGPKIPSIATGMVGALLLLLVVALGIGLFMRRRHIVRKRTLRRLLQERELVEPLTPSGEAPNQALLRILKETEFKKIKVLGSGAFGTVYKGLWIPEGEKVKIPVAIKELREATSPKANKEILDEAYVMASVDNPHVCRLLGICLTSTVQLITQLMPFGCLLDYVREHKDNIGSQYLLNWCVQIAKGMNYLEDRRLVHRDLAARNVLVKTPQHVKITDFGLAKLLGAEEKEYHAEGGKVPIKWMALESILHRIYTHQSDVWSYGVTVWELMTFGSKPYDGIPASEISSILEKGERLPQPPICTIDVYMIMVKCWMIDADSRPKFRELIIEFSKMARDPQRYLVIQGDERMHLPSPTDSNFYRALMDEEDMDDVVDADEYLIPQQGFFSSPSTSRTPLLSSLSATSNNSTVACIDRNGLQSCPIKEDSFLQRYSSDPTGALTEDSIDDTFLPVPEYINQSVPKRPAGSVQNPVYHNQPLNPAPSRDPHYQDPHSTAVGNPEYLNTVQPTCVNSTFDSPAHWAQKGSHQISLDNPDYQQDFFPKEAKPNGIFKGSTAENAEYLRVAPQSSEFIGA
Experiment [8] deals with Follistatin-related protein 3 (Homo sapiens) (UniProt O95633). In words: compounds binding follistatin-related protein 3 – biochemical, small-molecule microarray, 635 nm fluorescence, primary screen (AID 1105).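 Also: score merges emission near 667 nm and signal to noise per printed spot across three slides.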 To be noted: FSTL3 binding, higher = more signal.
Sequence of Follistatin-related protein 3 (Homo sapiens) (O95633 whole entry, looked up): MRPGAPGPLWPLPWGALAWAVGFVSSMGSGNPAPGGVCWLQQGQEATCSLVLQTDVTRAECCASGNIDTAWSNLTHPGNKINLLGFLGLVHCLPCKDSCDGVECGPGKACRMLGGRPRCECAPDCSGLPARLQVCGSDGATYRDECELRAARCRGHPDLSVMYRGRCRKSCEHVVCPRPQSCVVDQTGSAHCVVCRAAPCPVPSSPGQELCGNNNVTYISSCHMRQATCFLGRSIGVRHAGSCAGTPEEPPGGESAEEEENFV
In experiment [9] the target is Dickkopf-related protein 1 (Homo sapiens) (UniProt O94907). Briefly: small molecules binding DKK1 protein – biochemical, small-molecule microarray, 635 nm fluorescence scan, primary screen (AID 1106).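 Also: score merges emission near 667 nm with signal to noise over three replicate slides.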 The conditions noted are these: higher = more signal.
Sequence of Dickkopf-related protein 1 (Homo sapiens) (O94907 whole entry, looked up): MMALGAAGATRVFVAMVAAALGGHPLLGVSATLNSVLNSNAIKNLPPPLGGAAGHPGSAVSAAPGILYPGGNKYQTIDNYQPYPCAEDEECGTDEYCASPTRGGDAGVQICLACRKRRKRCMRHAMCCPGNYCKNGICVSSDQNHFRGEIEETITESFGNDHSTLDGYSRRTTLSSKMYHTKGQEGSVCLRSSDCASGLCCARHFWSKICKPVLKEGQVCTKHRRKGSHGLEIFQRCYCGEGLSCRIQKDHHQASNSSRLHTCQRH
Experiment [10] relates to Inhibin beta A chain (activin A). Briefly: small molecules binding activin A – biochemical, small-molecule microarray, 635 nm fluorescence scan, primary screen (AID 1107).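 Also: mouse activin A protein probed at 4.33 µg/mL on printed slides; score merges bound-protein fluorescence near 667 nm with spot signal-to-noise.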 To be noted: INHBA, higher = more signal.
For experiment [11], the system named is Human papillomavirus type 1a protein E7 (residues 44-93). Briefly: small molecules binding HPV E7 44-93 – biochemical, small-molecule microarray, residues 44-93, 635 nm fluorescence, primary screen (AID 1108).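 Also: E7 fragment applied at 1 µg/mL in TBST for 1 h at 4 C; score combines spot fluorescence with its signal to noise ratio.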 The conditions noted are these: fluorescence 635 nm, higher = more signal.
A short description of experiment [12]: hepatitis C replication reporter changes, two-sided – Huh7 cells, luciferase reporter, HCV replication inhibitor project, primary screen (AID 1109).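 Also: huh7 hepatoma cells harbouring a luciferase neomycin HCV replicon reporter; luciferase luminescence as measure of HCV replicon replication; test concentration not given here.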 To be noted: Huh7 HCV replicon luciferase reporter, 48 h; higher = more signal.
Experiment [13] concerns the target Left-right determination factor 2 (Homo sapiens) (UniProt O00292). Briefly: small molecules binding LEFTY2 protein – biochemical, small-molecule microarray, 635 nm fluorescence scan, primary screen (AID 1110). To be noted: higher = more signal.
The target in experiment [14] is Calmodulin-1 (Homo sapiens) (UniProt P0DP23). In words: small molecules binding calmodulin-1 with EGTA – biochemical, small-molecule microarray, Cy5-labelled CALM1, profiling panel (AID 1111).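 Also: labelled calmodulin applied in Tris saline Tween buffer holding calcium plus EGTA and DTT.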 To be noted: Cy5-CALM1 binding fluorescence, higher = more signal.
Experiment [15] has the same target. Briefly: small molecules binding Ca-loaded calmodulin-1 – biochemical, small-molecule microarray, Cy5-labelled CALM1, plus calcium, artefact control for SMM control-protein annotation, profiling panel (AID 1112).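 Also: score merges spot fluorescence with signal to noise from triplicate slides.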 To be noted: Cy5-CALM1 binding fluorescence, higher = more signal.
Experiment [16] is described as follows: probe aWnt5a binding to arrayed compounds – biochemical, biotinylated probe, 635/667 nm fluorescence, primary screen (AID 1113).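 Also: score merges 667 nm fluorescence intensity with signal-to-noise per printed feature.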 To be noted: small-molecule microarray, higher = more signal.
Experiment [17] can be described thus: probe aShh binding to arrayed compounds – biochemical, biotinylated probe, 635/667 nm fluorescence, primary screen (AID 1114).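 Also: probe is biotin-labelled aShh protein from a stem cell growth factor screen; measures binding of labelled protein to compounds printed on the slide; score merges feature fluorescence at 667 nm with signal-to-noise.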 To be noted: small-molecule microarray, higher = more signal.
Experiment [18] is described as follows: probe aNog binding to arrayed compounds – biochemical, biotinylated probe, 635/667 nm fluorescence, primary screen (AID 1115).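 Also: probe is biotinylated aNog protein used at 0.15 µg/mL for 1 h at 4 C; z-score combines 667 nm fluorescence of each spot with its signal to noise.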 To be noted: small-molecule microarray, higher = more signal.
Experiment [19] concerns the target Torsin-1A-interacting protein 1 (Homo sapiens) (UniProt Q5JTV8). Briefly: compound microarray binding of lysate hLAP1 – cell lysate, small-molecule microarray, COS7 lysate, 635/667 nm fluorescence, primary screen (AID 1116). To be noted: 635 nm fluorescence, higher = more signal.
In experiment [20] the target is Alpha-bungarotoxin (Bungarus multicinctus) (UniProt P60615). Briefly: compounds binding labelled alpha-BTX control protein – biochemical, small-molecule microarray, Alexa647 label, 635/667 nm fluorescence, artefact control for SMM control protein annotation, profiling panel (AID 1117). To be noted: alpha-BTX-A647 binding fluorescence, higher = more signal.
Sequence of Alpha-bungarotoxin (Bungarus multicinctus) (P60615 whole entry, looked up): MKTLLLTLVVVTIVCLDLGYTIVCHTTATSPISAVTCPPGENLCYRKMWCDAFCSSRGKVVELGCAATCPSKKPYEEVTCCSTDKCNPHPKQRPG

Sequence of Left-right determination factor 2 (Homo sapiens) (O00292 whole entry, looked up): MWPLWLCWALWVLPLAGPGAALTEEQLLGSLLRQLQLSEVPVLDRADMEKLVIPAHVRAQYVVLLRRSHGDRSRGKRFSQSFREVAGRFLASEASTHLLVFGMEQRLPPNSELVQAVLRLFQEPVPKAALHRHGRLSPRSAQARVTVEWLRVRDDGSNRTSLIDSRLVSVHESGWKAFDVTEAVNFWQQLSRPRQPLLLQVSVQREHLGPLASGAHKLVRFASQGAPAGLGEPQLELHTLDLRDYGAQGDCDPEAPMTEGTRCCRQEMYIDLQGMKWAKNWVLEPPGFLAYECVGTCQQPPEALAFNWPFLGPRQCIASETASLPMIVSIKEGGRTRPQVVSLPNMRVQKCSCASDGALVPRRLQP
Sequence of Torsin-1A-interacting protein 1 (Homo sapiens) (Q5JTV8 whole entry, looked up): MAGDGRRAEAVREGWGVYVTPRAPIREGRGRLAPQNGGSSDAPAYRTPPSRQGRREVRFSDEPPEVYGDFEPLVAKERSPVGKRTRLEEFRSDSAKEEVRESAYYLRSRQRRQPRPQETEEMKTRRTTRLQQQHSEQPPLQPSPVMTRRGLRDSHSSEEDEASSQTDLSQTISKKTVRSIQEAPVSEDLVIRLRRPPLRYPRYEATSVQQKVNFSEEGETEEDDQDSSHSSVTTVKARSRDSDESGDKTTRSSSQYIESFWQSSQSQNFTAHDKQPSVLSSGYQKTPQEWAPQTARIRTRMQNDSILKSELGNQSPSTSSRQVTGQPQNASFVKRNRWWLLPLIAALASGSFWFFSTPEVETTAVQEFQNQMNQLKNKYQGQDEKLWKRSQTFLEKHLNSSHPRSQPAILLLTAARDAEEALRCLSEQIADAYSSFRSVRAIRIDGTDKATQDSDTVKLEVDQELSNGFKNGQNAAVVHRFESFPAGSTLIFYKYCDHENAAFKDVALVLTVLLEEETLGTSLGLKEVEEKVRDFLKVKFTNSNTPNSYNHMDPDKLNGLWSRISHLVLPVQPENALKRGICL

As for `CCc1cc2c(nc1CC)CCN(CCC(C)=NOC[C@@H](O)COCc1ccco1)C2`, the composite z-score in [1] turned out to be 1.54; in [2] it was 0.0564; in experiment [3], 0.202; in experiment [5], 0.529; in experiment [6] it was 1.3; in experiment [7], 1.78. The composite z-score was 1.5 in experiment [8]; 1.7 in experiment [9]; 2.1 in [10]; -1.51 in experiment [11]; 1.48 in experiment [13]; -0.729 in experiment [14]. Moreover, the composite z-score was -1.77 in experiment [15]; 0.0663 in experiment [16]; 0.547 in experiment [17]; -0.0965 in experiment [18]; 1.11 in experiment [19]; 0.64 in experiment [20]. Further, the z-score is -0.0287 (inactive) in experiment [4] and -1.59 in experiment [12].
On to `COC(=O)CC=C[C@@H](C)[C@H](OC)c1ccccc1Br`, for which the composite z-score in [1] is -0.581; in experiment [2], -0.133; in experiment [3], -0.499; in [5], 0.0042; in experiment [6], 0.169; in [7], 0.181. The composite z-score in [8] is 0.231; in experiment [9], 0.503; in experiment [10] it was 0.887; in experiment [11], -0.0017; in experiment [13], 0.406; in experiment [14] it was -0.0557. The composite z-score in experiment [15] was -0.346; in experiment [16] it was -0.116; in [17], -0.279; in experiment [18], -0.482; in experiment [19], 0.188; in experiment [20] it was -0.152. The z-score was -0.0767 (inactive) in [4] and 0.14 in [12].
As for `COCCOC(=O)N1C(=O)[C@@]2(c3cc(C#CC4(O)CCCCCC4)ccc31)[C@H](C(=O)N1CCN(c3ncccn3)CC1)[C@H]1C(=O)O[C@H](c3ccccc3)[C@H](c3ccccc3)N1[C@@H]2c1ccc(OCCO)cc1`, the composite z-score in experiment [1] was 1.4; in experiment [2], 0.0932; in [3], -0.0616; in experiment [5] it was 1.18; in experiment [6] it was 1.3; in [7], 0.729. Moreover, the composite z-score is 1.19 in [8]; 0.738 in [9]; 0.274 in experiment [10]; 1.01 in [11]; 0.519 in [13]; 0.942 in experiment [14]. The composite z-score was determined as 0.0751 in [15]; 0.0136 in [16]; 0.637 in experiment [17]; 0.42 in experiment [18]; 0.889 in [19]; 1.33 in experiment [20]. The z-score was -0.702 (inactive) in experiment [4] and -1.38 in experiment [12].
In the case of `COCCCNC(=O)[C@]1(Cc2ccccc2)N=C(c2ccc(OCCCO)cc2)O[C@@H]1c1ccccc1`, the composite z-score was 1.73 in experiment [1]; -0.0501 in experiment [2]; 0.755 in experiment [3]; 1.16 in [5]; 0.618 in experiment [6]; -0.578 in experiment [7]. For the same compound, the composite z-score is -0.351 in experiment [8]; -0.894 in [9]; 0.455 in [10]; 1.09 in experiment [11]; -0.248 in experiment [13]; 1.81 in experiment [14]. For the same compound, the composite z-score worked out at 0.213 in experiment [15]; 0.201 in [16]; 0.299 in experiment [17]; 1.89 in experiment [18]; 1.84 in experiment [19]; 1.32 in experiment [20]. Further, the z-score in experiment [4] is 0.0778 (inactive); in [12] it was -1.05.
Take `COC(=O)CC=C[C@@H](C)[C@@H](C=NO[C@@H](C)c1cc(-c2c(C)cc(C)cc2C)no1)OC`: the composite z-score was -0.677 in experiment [1]; 0.237 in experiment [2]; 1.07 in experiment [3]; -1.72 in experiment [5]; -1.19 in experiment [6]; -1.81 in experiment [7]. Moreover, the composite z-score was -1.67 in experiment [8]; -2.42 in experiment [9]; -0.2 in experiment [10]; -1.29 in experiment [11]; -0.627 in experiment [13]; -0.908 in experiment [14]. The composite z-score was -1.48 in experiment [15]; -0.295 in experiment [16]; -0.2 in experiment [17]; 0.531 in [18]; -1.75 in [19]; -1.11 in experiment [20]. In addition, the z-score in [4] was -1.2 (inactive); in experiment [12], -0.378.
Take `COC(=O)C1=C(C)[C@@H](O)[C@@H](C)[C@H](c2c(OC)c(OC)c(C)c(OC)c2OC)O1`: the composite z-score in experiment [1] was 0.191; in [2] it was -0.27; in experiment [3], -0.595; in [5], 0.256; in experiment [6] it was -0.419; in experiment [7], 0.269. Moreover, the composite z-score in [8] was 0.398; in [9], 0.56; in experiment [10] it was 0.394; in experiment [11], -0.685; in [13] it was 0.494; in experiment [14], -0.628. The composite z-score is -0.787 in experiment [15]; -0.171 in experiment [16]; -0.0011 in experiment [17]; -0.135 in [18]; 0.272 in experiment [19]; 0.138 in [20]. Moreover, the results for the z-score in [4] and in experiment [12] were -0.361 (inactive) and -0.566, respectively.
